# Measured values as given in the supplement of paper PMC7411640.
# Counter-ions that a name gives are not always drawn.
# Tested on: MDA-MB-468
# Assay: phospho-S6 immunofluorescence (DAPI-normalised), per-plate z-score; higher = higher phospho-S6 signal (less pathway suppression)
# Conditions: 24 h
# Method: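 GPCR-targeted compound library (MedChemExpress HY-L006) tested on MDA-MB-468 PTEN-null TNBC cells in 384-well plates at 0.1, 1 or 10 uM, combined with vehicle, GDC0941 450 nM or lapatinib 1 uM, for 24 h. Phospho-S6 (S240/244) immunofluorescence normalised to DAPI and expressed as a per-plate z-score; values are the mean of biological triplicates.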
Compound,phospho-S6 immunofluorescence (z-score) (co-treatment: GDC0941 450 nM),phospho-S6 immunofluorescence (z-score) (co-treatment: lapatinib 1 uM),phospho-S6 immunofluorescence (z-score) (co-treatment: vehicle)
CC1(C)O[C@@H]2C[C@H]3[C@@H]4CCC5=CC(=O)C=C[C@]5(C)[C@H]4[C@@H](O)C[C@]3(C)[C@]2(C(=O)CO)O1 [Desonide] (compound 10 µM),-0.1,0.54,1.16
CCNC(=O)[C@H]1O[C@@H](n2cnc3c(N)nc(NCCc4ccc(CCC(=O)O)cc4)nc32)[C@H](O)[C@@H]1O (compound 10 µM),0.05,1.28,-0.14
Clc1cccc(Cl)c1NC1=NCCN1 [Clonidine (hydrochloride)] (compound 10 µM),0.37,0.75,1.03
COc1ccccc1N1CCN(CCCCN2C(=O)c3ccccc3C2=O)CC1 [NAN-190 (hydrobromide)] (compound 10 µM),0.76,-0.29,0.19
COc1ccccc1Oc1c(NS(=O)(=O)c2ccc(C)cn2)nc(-c2ccncc2)nc1OC [Avosentan] (compound 10 µM),-0.03,-0.67,-0.65
CC(COc1ccccc1)N(CCCl)Cc1ccccc1 (centres undefined) [Phenoxybenzamine (hydrochloride)] (compound 10 µM),0.33,-0.04,0.39
COc1cc2nc(C3CC3)nc(N3CCN(c4ccccc4OC)CC3)c2cc1OC (compound 10 µM),-1.77,-0.08,0.05
CCCC1O[C@@H]2C[C@H]3[C@@H]4CCC5=CC(=O)C=C[C@]5(C)[C@H]4[C@@H](O)C[C@]3(C)[C@]2(C(=O)CO)O1 (some centres undefined) [Budesonide] (compound 10 µM),-0.53,-0.12,-0.2
CC(=O)OCC(=O)[C@@]1(O)[C@H](C)C[C@H]2[C@@H]3CCC4=CC(=O)C=C[C@]4(C)[C@@]3(F)[C@@H](O)C[C@@]21C [Dexamethasone (acetate)] (compound 10 µM),0.07,0.45,1.18
O=C(NCCCN1CCC2(CC1)OCc1ccccc12)[C@H]1CCCN1Cc1ccccc1 (compound 10 µM),-1.61,-1.57,-0.4
CCCN[C@H]1CCc2nc(N)sc2C1 [Pramipexole (dihydrochloride)] (compound 10 µM),0.87,0.31,0.17
Clc1ccc2c(c1)CCc1cccnc1C2=C1CCNCC1 [Desloratadine] (compound 10 µM),-0.48,-1.96,0.51
O=C1CCc2ccc(OCCCCN3CCN(c4cccc(Cl)c4Cl)CC3)cc2N1 [Aripiprazole] (compound 10 µM),-3.14,-5.16,-3.2
Cc1c(-c2ccccc2)oc2c(C(=O)OCCN3CCCCC3)cccc2c1=O [Flavoxate (hydrochloride)] (compound 10 µM),0.25,0.29,0.07
O=c1n(CCCN2CCN(c3cccc(Cl)c3)CC2)nc2ccccn12 [Trazodone (hydrochloride)] (compound 10 µM),0.41,0.08,-0.51
C=C[C@@]1(C)CC(=O)[C@]2(O)[C@@]3(C)[C@@H](O)CCC(C)(C)[C@@H]3[C@H](O)[C@H](OC(C)=O)[C@@]2(C)O1 [Forskolin] (compound 10 µM),1.82,2.65,0.23
O=C1NCCN1CCN1CCC(c2cn(-c3ccc(F)cc3)c3ccc(Cl)cc23)CC1 [Sertindole] (compound 10 µM),-4.7,-6.25,-4.35
CC(C)Oc1ccc(-c2nc(-c3cccc4c3CC[C@@H]4NCCO)no2)cc1C#N [Ozanimod] (compound 10 µM),0.72,-0.62,-0.3
OC[C@H]1O[C@@H](n2cnc3c(N[C@H]4CCC[C@@H]4O)ncnc32)[C@H](O)[C@@H]1O (compound 10 µM),0.54,0.82,0.2
Clc1cccc(COc2cncc(N3CCNCC3)n2)c1 (compound 10 µM),-1.03,-4.09,0.21
CCCCc1nc(C)c(CC(=S)N(C)C)c(=O)n1Cc1ccc(-c2ccccc2-c2nnn[nH]2)cc1 [Fimasartan] (compound 10 µM),0.34,1.66,-0.04
N[C@@H](CCC(=O)O)C(=O)[O-].[Na+] [L-Glutamic acid monosodium salt] (compound 10 µM),0.12,-0.6,-0.39
CC(C)[N+]1(C)[C@@H]2CC[C@H]1C[C@@H](OC(=O)C(CO)c1ccccc1)C2 (some centres undefined) [Ipratropium (bromide)] (compound 10 µM),-0.02,0.28,-0.61
